What follows are targets tested with Nc1ncnc2c1ncn2[C@@H]1O[C@H](COP(=O)(O)OP(=O)(O)OP(=O)(O)O)[C@@H](O)[C@H]1O [adenosine 5'-triphosphate] (assay: log2 fold change of tryptic peptide abundance, ligand vs vehicle (limited proteolysis) (log2 ratio); higher = more trypsin-susceptible (destabilized)). Conditions: ligand concentration: 5 mM; sample: E. coli desalted lysate; replicate design: treated before aliquoting.
Experimental: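 HT-PELSA: desalted E. coli K-12 BW25113 lysate (with 12 mM MgCl2) incubated with 5 mM ATP (pH 7) or water for 30 min at 25 C, then a 4 min trypsin pulse at 22 C. Peptides were quantified by DIA-MS (4 replicates). Value is the peptide log2 fold change (treated/control); negative = stabilized. Scale: negative = ligand-stabilized region.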
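Further: lysate desalted by size exclusion to strip endogenous ATP, peptide intensities built from DIA-NN precursor signals, and peptides missing any value discarded before comparison.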

UniProt P00934, sequence (P00934 whole entry): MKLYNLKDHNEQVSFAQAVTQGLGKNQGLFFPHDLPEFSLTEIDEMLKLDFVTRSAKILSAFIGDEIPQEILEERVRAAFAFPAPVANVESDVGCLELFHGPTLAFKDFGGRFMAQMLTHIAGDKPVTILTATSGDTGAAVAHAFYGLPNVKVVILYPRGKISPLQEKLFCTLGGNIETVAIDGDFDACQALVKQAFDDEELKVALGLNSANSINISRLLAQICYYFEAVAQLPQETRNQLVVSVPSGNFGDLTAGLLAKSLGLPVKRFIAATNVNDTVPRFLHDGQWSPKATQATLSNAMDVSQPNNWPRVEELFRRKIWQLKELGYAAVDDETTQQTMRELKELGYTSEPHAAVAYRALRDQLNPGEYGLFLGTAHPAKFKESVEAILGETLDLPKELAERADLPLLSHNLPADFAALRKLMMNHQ
UniProt P0AFZ1, sequence (P0AFZ1 whole entry): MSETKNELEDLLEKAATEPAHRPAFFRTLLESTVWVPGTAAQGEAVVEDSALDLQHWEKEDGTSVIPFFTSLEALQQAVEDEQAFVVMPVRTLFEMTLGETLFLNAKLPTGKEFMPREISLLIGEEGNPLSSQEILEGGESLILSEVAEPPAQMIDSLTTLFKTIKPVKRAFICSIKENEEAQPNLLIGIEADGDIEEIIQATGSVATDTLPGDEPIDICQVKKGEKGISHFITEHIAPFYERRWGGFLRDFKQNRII
UniProt P77293, sequence (P77293 whole entry): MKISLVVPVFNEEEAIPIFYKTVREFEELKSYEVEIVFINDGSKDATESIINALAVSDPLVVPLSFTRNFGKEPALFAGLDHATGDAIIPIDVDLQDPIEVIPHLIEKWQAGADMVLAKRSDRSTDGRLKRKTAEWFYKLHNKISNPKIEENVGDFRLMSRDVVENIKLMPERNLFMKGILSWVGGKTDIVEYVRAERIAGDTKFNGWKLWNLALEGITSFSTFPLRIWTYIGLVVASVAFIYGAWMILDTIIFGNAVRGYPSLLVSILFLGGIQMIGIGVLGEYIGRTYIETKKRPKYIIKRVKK
UniProt Q47147, sequence (Q47147 whole entry): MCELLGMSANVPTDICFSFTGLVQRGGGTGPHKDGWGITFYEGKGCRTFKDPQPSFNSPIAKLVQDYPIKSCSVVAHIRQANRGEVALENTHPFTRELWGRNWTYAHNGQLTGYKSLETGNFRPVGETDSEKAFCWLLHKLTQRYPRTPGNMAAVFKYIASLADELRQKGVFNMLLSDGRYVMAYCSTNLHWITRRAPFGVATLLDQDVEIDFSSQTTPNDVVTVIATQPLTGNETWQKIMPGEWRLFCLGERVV
UniProt P21693, sequence (P21693 whole entry): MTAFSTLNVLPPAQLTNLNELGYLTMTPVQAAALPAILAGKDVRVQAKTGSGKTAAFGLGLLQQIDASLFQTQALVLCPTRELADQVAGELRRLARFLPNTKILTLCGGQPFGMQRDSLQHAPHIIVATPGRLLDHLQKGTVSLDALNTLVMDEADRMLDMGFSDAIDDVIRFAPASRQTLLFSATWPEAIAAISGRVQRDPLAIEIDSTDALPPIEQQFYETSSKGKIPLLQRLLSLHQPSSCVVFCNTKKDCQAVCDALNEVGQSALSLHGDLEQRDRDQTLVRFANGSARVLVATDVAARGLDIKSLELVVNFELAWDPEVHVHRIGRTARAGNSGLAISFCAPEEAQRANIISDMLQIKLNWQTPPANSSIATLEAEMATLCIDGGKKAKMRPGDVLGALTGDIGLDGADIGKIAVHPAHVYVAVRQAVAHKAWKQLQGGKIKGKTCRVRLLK
UniProt P0ADV7, sequence (P0ADV7 whole entry): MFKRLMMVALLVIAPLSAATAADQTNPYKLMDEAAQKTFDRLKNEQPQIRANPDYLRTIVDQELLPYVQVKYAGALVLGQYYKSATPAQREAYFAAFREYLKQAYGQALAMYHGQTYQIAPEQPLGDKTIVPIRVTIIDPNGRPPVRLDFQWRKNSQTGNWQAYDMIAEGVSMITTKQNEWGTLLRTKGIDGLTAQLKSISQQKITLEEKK
UniProt P23840, sequence (P23840 whole entry): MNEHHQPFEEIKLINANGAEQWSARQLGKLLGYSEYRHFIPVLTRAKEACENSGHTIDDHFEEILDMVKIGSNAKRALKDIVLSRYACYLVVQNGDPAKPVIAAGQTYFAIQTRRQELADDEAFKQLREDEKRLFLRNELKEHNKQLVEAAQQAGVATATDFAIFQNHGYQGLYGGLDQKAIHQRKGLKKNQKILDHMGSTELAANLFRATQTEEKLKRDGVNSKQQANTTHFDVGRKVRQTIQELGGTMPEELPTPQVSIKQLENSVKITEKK
UniProt P11557, sequence (P11557 whole entry): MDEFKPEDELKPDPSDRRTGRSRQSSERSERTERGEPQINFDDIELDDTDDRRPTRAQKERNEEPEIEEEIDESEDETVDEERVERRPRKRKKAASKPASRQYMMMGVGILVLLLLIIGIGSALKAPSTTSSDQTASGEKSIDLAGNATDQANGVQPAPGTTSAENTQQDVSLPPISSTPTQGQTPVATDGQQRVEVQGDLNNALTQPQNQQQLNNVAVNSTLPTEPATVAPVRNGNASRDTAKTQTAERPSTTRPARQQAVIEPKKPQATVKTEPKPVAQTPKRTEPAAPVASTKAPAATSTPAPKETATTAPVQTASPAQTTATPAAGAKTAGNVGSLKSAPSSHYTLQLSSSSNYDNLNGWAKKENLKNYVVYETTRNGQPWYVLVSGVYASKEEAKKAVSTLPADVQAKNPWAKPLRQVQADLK
UniProt P16691, sequence (P16691 whole entry): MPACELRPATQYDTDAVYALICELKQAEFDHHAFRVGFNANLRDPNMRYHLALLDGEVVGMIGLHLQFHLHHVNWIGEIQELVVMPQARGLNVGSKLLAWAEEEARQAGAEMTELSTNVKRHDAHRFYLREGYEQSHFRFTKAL
UniProt P0A698, sequence (P0A698 whole entry): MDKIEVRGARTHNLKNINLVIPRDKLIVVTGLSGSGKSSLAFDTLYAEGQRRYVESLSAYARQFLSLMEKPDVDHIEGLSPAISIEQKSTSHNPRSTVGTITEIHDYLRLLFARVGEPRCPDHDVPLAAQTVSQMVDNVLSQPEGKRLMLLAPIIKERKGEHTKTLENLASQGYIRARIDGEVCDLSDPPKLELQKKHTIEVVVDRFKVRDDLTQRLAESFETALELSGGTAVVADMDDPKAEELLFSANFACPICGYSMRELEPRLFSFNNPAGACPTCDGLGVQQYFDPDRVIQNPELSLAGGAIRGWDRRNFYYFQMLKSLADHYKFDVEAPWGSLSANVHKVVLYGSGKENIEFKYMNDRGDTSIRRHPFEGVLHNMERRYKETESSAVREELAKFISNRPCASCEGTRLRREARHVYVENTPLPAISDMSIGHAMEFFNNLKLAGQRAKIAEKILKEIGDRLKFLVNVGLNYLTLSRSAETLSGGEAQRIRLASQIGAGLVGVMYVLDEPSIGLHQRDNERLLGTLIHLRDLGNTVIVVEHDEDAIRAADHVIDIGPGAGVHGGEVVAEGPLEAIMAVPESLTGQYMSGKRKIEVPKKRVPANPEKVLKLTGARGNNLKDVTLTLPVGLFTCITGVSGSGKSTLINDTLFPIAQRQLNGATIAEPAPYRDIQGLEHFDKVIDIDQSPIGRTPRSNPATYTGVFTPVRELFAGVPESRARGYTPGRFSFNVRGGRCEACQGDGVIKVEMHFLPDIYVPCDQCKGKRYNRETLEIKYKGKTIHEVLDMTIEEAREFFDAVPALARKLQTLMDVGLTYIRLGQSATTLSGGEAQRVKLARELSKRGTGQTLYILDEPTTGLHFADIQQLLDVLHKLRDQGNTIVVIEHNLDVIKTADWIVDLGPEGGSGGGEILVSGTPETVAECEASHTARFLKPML
UniProt P16095, sequence (P16095 whole entry): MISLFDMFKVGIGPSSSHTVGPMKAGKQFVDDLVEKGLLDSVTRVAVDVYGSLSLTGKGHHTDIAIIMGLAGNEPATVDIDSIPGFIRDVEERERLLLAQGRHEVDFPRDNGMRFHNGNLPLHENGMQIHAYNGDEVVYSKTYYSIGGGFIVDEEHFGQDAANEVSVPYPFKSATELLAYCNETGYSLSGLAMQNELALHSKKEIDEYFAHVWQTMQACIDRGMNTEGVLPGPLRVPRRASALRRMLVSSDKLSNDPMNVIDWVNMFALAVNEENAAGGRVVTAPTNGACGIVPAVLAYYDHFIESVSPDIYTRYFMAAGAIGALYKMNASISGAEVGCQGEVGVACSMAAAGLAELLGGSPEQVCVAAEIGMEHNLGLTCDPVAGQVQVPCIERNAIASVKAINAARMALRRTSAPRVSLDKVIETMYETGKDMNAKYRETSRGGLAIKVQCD
UniProt P15640, sequence (P15640 whole entry): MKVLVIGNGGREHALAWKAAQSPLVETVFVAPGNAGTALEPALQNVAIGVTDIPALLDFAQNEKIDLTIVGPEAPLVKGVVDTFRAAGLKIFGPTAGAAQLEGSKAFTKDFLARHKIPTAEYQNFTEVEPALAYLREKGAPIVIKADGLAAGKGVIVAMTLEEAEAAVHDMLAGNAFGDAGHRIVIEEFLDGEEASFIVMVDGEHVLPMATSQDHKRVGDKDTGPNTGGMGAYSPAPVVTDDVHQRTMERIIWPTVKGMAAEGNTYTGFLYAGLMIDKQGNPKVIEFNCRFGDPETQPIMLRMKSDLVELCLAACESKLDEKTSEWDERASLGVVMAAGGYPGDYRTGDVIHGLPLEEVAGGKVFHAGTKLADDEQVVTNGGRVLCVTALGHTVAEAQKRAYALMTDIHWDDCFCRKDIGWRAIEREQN

Row | Target | log2 fold change
1 | UniProt P11557 (peptide sequence: AVSTLPADVQAK, peptide start residue: 402) | 0.435
2 | UniProt P16095 (peptide sequence: VGIGPSSSHTVGPMK, peptide start residue: 10) | 0.369
3 | UniProt P16691 (peptide sequence: VGFNANLRDPNMR, peptide start residue: 36) | -0.259
4 | UniProt P0ADV7 (peptide sequence: LKNEQPQIR, peptide start residue: 42) | 0.525
5 | UniProt P77293 (peptide sequence: GILSWVGGK, peptide start residue: 179) | -0.543
6 | UniProt P0AFZ1 (peptide sequence: NELEDLLEK, peptide start residue: 6) | 0.67
7 | UniProt P0A698 (peptide sequence: SSLAFDTLYAEGQRR, peptide start residue: 38) | 2.9
8 | UniProt Q47147 (peptide sequence: QANRGEVALENTHPFTR, peptide start residue: 80) | 0.755
9 | UniProt P23840 (peptide sequence: HFIPVLTR, peptide start residue: 38) | 0.387
10 | UniProt P15640 (peptide sequence: TSEWDER, peptide start residue: 323) | -1.28
11 | UniProt P21693 (peptide sequence: ELADQVAGELRR, peptide start residue: 82) | -1.53
12 | UniProt P00934 (peptide sequence: LYNLKDHNEQVSFAQAVTQGLGK, peptide start residue: 3) | -1.05
